Measurements reported in PubChem BioAssay AID1566 (Sanford-Burnham Center for Chemical Genomics, 2009).
The whole screen tested about 290,000 compounds, of which about 1,800 (0.62%) were called active. Cut-off read from the data, not from the text of the source: active = inhibition above about 50%; inactive = the rest. The full list was thinned out, with actives kept by preference.

Assay: inhibition of NOD2-driven NF-kB reporter – cell-based, luminescence, uHTS, HEK293 (AID 1566)
Settings: HEK293 NOD2/NF-kB luciferase reporter, at 4 µM, hits give high values

inhibition, active:
CC1CCN(c2ccc(S(=O)(=O)N3CCC(C)CC3)cc2N)CC1 50.3%
CCCc1cc(=O)n2nc(N3CCC(C(=O)N4CCN(c5ccc(OC)cc5)CC4)CC3)sc2n1 62.2%
CCC(CNc1cc(OC)cc2cccnc12)NC1CCCCC1 (stereo unspecified) 74.6%
Cc1ncc(CO)c(/C=N/NC(=O)c2ccc(Br)cc2)c1O 51.6%
C=CCn1c(C)cc(C2=NNC(=NC(C)(C)C)SC2)c1C 63.3%
CC(=O)c1ccc(S(=O)(=O)N(C)C(C)CCc2ccco2)cc1 (stereo unspecified) 54.3%
O=C(NCCc1cccc(Cl)c1)c1ccc(OC2CCN(Cc3ccccn3)CC2)cc1 53.1%
Cc1ccccc1NC(=O)N1CCCC(c2nc(-c3ccc(C(C)C)cc3)no2)C1 (stereo unspecified) 72.9%
COCCn1c(C)cc(C2=NNC(=NC3CC3)SC2)c1C 94%

inhibition, inactive:
Cc1ccc(OCC(=O)c2cc(C)n(C)c2C)c([N+](=O)[O-])n1 32.9%
O=C(Nc1ccc(N2CCN(C(=O)c3ccccc3)CC2)cc1)c1ccc2c(c1)OCCO2 38.7%
Cc1cc[n+](C(C)C(=O)c2ccc(-c3ccccc3)cc2)cc1 (stereo unspecified) 22.5%
CC(C)(C#N)NC(=O)C(=O)c1c(-c2ccccc2)cc2ccccn12 5%
CCc1ccccc1NC(=O)CN(C)C(=O)CN1C(=O)NC2(CCCCCC2)C1=O 9.4%
Cc1cccc(NC(=O)CSc2ncnc3sc(C)c(C)c23)n1 36.5%
COc1ccccc1CNC(=O)c1cn(C)c2ccc(S(=O)(=O)N3CCCCC3)cc2c1=O -7.1%
CC(=O)Nc1cc2nn(-c3ccccc3)nc2cc1Cl -133%
COCCn1c(C)cc(C(=O)COC(=O)c2ccc(Br)o2)c1C 4.7%
O=C1NN=C(c2ccccc2)CC1c1c[nH]c2ccccc12 (stereo unspecified) -14%
N#CC12CCCCC1CC1CCCCC1(C#N)N2N (stereo unspecified) 1.8%
COc1ccc(Oc2nnc(-c3ccc(C)cc3)c3ccccc23)cc1 14.9%
CC(Sc1nnc(N)s1)C(=O)Nc1nccs1 (stereo unspecified) -1.1%
Cc1oc(-c2ccccc2Cl)nc1CSc1nc2c(c(=O)[nH]1)CCC2 -2%
N#Cc1c(-c2ccccc2)nc(SCc2ccc(Cl)cc2)[nH]c1=O 24.8%
Clc1cccc(Cl)c1C[n+]1ccc2ccccc2c1 18.8%
Cc1ccc(S(=O)(=O)c2c(N)n(CCN3CCOCC3)c3nc4ccccc4nc23)cc1C -39.8%
S=c1[nH]nc(-c2ccc(Cl)cc2)n1/N=C/c1cccs1 -8.1%
O=C(O)c1ccc(-n2c(/C=C/c3ccccc3)nc3ccccc3c2=O)cc1 -19.9%
O=C(/C=C/c1cn(-c2ccccc2)nc1-c1cccnc1)c1ccco1 -74.6%
c1ccc2c(c1)SCc1nnc(-c3ccncc3)n1-2 5.9%
CCOC(=O)Cc1ccc(NC(=O)c2ccc([N+](=O)[O-])cc2)cc1 -1.9%
CC1(C)CC(NC(=O)c2cccc3ccccc23)CC(C)(C)N1 -1.7%
Cc1cccc(N2CCN(C(=O)CCCn3c(=S)[nH]c4cc5c(cc4c3=O)OCO5)CC2)c1C 38.2%
Cc1cccc(Oc2ccc(NC(=O)c3ccccc3C(=O)O)cc2)c1C 8.6%
CC(C)(C)n1nnnc1C(c1ccncc1)N1CCN(c2ccc(O)cc2)CC1 (stereo unspecified) -4.7%
COc1ccc(COC(=O)C2=C(C)NC(=O)NC2c2ccc(O)cc2)cc1 (stereo unspecified) 5.6%
COc1ccccc1CNC(=O)N1CCN(c2ccccc2)CC1 8.6%
CC(=O)N[C@@H](C)c1nc2ccccc2n1CCCN1CCN(c2nc(-c3ccc(C)cc3)cs2)CC1 44.3%
O=C(CC1CC2CCC1C2)OCC(=O)c1c[nH]c2ccccc12 (stereo unspecified) 12.6%
c1ccc(-c2csc3nnc(SCc4ccc5c(c4)OCCO5)n23)cc1 33.7%
Cc1ccccc1CSc1nc2ccccc2c(=O)[nH]1 -3.5%
CCC(=O)Nc1cccc2ccccc12 15.5%
CC1=CC(=C2C(=O)c3ccccc3C2=O)C=C(C)N1C -61.9%
Brc1cc(Br)c2nc3c(cc2c1)CCC3 7.6%
O=C(c1ccccc1)c1coc2c1C(=O)c1ccccc1C2=O 28.9%
Cc1nc2nc(SCc3ccc([N+](=O)[O-])cc3)[nH]c2cc1Br -1%
O=C(c1ccc(N2CCN(C(=O)c3ccc(F)cc3F)CC2)cc1)c1cccc(F)c1 10.3%
COc1cc(/C=C2\CC/C(=C\c3cc(OC)c(OC)c(OC)c3)C2=O)cc(OC)c1OC -18.8%
CC(C)(C)C(=O)Nc1ccc(-c2cnco2)cc1 2.7%
CCC(=O)Nc1nnc(/C=C/c2ccccc2)s1 -60.7%
O=C(O)CNC(=S)N(Cc1ccccc1)Cc1ccccc1F 16.1%
CN=c1scc(-c2ccccc2Br)n1/N=C/c1ccc[nH]1 42.5%
CC1Cc2ccccc2N1c1ncnc2nc[nH]c12 (stereo unspecified) 1.3%
Cc1ccc2nc(NC(=O)CCCc3nc4ccccc4s3)sc2c1 -14.6%
CCCCn1c(SCC(=O)N2CCC(C)CC2)nc2ccsc2c1=O -2.9%
COc1ccc(OC)c(Cc2nnc(CCC(=O)NCc3nc4ccccc4s3)o2)c1 5.2%
Cc1oc2c(C)c3oc(=O)c(CCC(=O)NCCCCCC(=O)O)c(C)c3cc2c1C 18.8%
COc1ccc(-c2nc3ccccc3n2Cc2ccccc2)cc1 -2.8%
Cc1ccc(/C=N/c2sc3c(c2C(N)=O)CCCC3)o1 -59.1%
N/C(=N\c1nc(CSc2ccc(Cl)cc2)cc(=O)[nH]1)Nc1ccccc1C(F)(F)F 2.8%
Cc1cc(/C=c2/sc3nc4ccccc4n3c2=O)c(C)n1-c1ccccn1 3.6%
